Experimental findings from PubChem BioAssay (Tox21) are described below.

A short description of experiment [1]: qHTS assay for small molecules that induce genotoxicity in human embryonic kidney cells expressing luciferase-tagged ATAD5 (AID 651632). Also: nearly all actives have a fitted effect of over 15% in size. Also: potency is read from the fitted curve at half-maximal effect. The gist of the method: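 Luminescent reporter readout, HEK293T ATAD5-luc line: 16 hr drug exposure (37C, 5% CO2) followed by Amplite, 30 min RT.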
The nature of experiment [2]: qHTS assay for small molecule agonists of the p53 signaling pathway - cell viability (AID 651633; calls by dose curve; also: nearly all actives have a fitted effect of over 30% in size; also: potency is read from the fitted curve at half-maximal effect). Put shortly:
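p53RE-bla cells were treated with compound for 16 hours at 37 C. Cytotoxicity was then measured as CellTiter-Glo luminescence after 30 min at room temperature.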

The nature of experiment [3]: qHTS assay for small molecule disruptors of the mitochondrial membrane potential - cell viability (AID 720634; calls by dose curve; also: nearly all actives have a fitted effect of over 20% in size; also: potency is read from the fitted curve at half-maximal effect). Put shortly: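 HepG2, 1 hr compound, 37 C. ATP luminescence via CellTiter-Glo, 30 min RT, same well as m-MPI.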
Experiment [4] can be described thus: qHTS assay for small molecule disruptors of the mitochondrial membrane potential (AID 720635). Also: potency is read from the fitted curve at half-maximal effect. Put shortly: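 HepG2 cells exposed to compound 1 hr at 37C, then Mito-MPS dye 30 min. Ratio read of aggregate (540/590 nm) versus monomer (490/535 nm) fluorescence.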
The nature of experiment [5]: qHTS assay to test for compound auto fluorescence at 590 nm (red) in HepG2 cells (AID 720674). Put shortly:
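Seeding: 2,000 HepG2 cells/well, MEM/10% FBS, overnight 37 C. Dosing: compound vs DMSO. Incubation: 1 hr, 37 C, 5% CO2. Read: fluorescence 540 ex/590 em, Rose Bengal sodium as red reference.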

The nature of experiment [6]: qHTS assay to test for compound auto fluorescence at 535 nm (green) in HepG2 cells (AID 720675). Also: potency is read from the fitted curve at half-maximal effect.
Experiment [7] can be described thus: qHTS assay to test for compound auto fluorescence at 460 nm (blue) in HEK293 cells (AID 720678). Also: potency is read from the fitted curve at half-maximal effect. Put shortly: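 Intrinsic compound fluorescence is recorded in live HEK293 cultures after overnight incubation at 37C, 5% CO2, using excitation 405 nm and emission 460 nm. Values are referenced to triamterene.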
A short description of experiment [8]: qHTS assay to test for compound auto fluorescence at 590 nm (red) in HEK293 cells (AID 720679). Put shortly:
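Red autofluorescence, HEK293 cells: 2,000 cells/well; attach 4-5 hr 37C; add 23 nL cpd or DMSO; incubate o/n 37C 5% CO2; read Ex540/Em590; Rose Bengal sodium reference.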

Experiment [9] can be described thus: qHTS assay for small molecules that induce genotoxicity in human embryonic kidney cells expressing luciferase-tagged ATAD5 - cell viability (AID 651634; calls by dose curve; also: nearly all actives have a fitted effect of over 25% in size; also: potency is read from the fitted curve at half-maximal effect). Put shortly: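 Viability read: CellTiter-Fluor fluorescence, 30 min at 37C. Cells: HEK293T, luciferase-tagged ATAD5. Exposure: 15.5 hr, 37C, 5% CO2, compound or DMSO vehicle.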

A number with no mark means an inactive call. Records with an inconclusive call do not appear. The source made the active and inactive calls. Unless noted, calls follow the shape of the dose curve; as a rule, active = well fitted curve in the direction sought with a large enough effect in the repeat runs; inconclusive = weak or mixed curves; inactive = no such curve, though single readings can be large; an effect the other way counts as inactive or inconclusive.
Tags tell the direction and shape of the fitted curve or compound fluorescence and quenching.

Regarding `CC1=C(C(=O)OC(C)C)C(c2cccc([N+](=O)[O-])c2)C(C(=O)OC2CN(C(c3ccccc3)c3ccccc3)C2)=C(N)N1` (stereo not drawn), the Potency result in experiment [1], in experiment [5], in experiment [6], in experiment [7] and in [8] was “inactive” in each case. Also, the Potency in experiment [2] was 7.5 µM (active); in [3], 7.5 µM (active); in [4], 1.19 µM (active).

On to `CC/C(=C(\c1ccc(O)cc1)c1ccc(OCCN(C)C)cc1)c1ccccc1`, for which the Potency in [9] was 61.3 µM (active).

On to `Cc1cccc(CN2CCN(C(c3ccccc3)c3ccc(Cl)cc3)CC2)c1` (stereo not drawn), for which, in [9], the Potency entry is “inactive”.

Take `CCC1=C[C@@H]2CN(C1)Cc1c([nH]c3ccccc13)[C@@](C(=O)OC)(c1cc3c(cc1OC)N(C)[C@H]1[C@@](O)(C(=O)OC)[C@H](OC(C)=O)[C@]4(CC)C=CCN5CC[C@]31[C@@H]54)C2`: the Potency is 2.37 µM (active) in experiment [1] and 1.19 µM (active) in [9]. For the same compound, the Potency entry in experiment [3], in experiment [5], in experiment [6], in [7] and in experiment [8] was “inactive” throughout.

For `Cc1[nH]nc2c1N=C(c1ccccc1Cl)c1cc([N+](=O)[O-])ccc1N2`, the Potency in experiment [1] is 1.93 µM (active); in experiment [9], 30.6 µM (active). Also, the Potency entry in [3], in experiment [5], in experiment [6], in experiment [7] and in [8] was “inactive” in each case.

As for `CCN(Cc1cccnc1)C(=O)c1cccc(Cl)c1[C@]1(C)C(=O)N(Cc2ccc(OC)cc2OC)c2ccc(Cl)cc21`, the Potency result in [1], in experiment [3], in experiment [5], in experiment [6], in [7] and in [8] was “inactive” each time. The Potency in [9] is 9.05 µM (active); in [4], 8.07 µM (active).

`Oc1ccc(N=Nc2ccccc2)cc1`: the Potency result in [2], in [5], in experiment [6], in experiment [7] and in experiment [8] was “inactive” each time. In addition, the Potency in experiment [3] is 6.95 µM (active).

On to `CSc1ccc2c(c1)C(N1CCN(C)CC1)Cc1ccccc1S2` (stereo not drawn), for which the Potency result in experiment [1], in experiment [3], in [5], in experiment [6], in [7] and in experiment [8] was “inactive” throughout.

Take `Nc1ccc2c3c(cccc13)-c1ccccc1-2`: the Potency result in [1], in experiment [5] and in [8] was “inactive” throughout. Further, the Potency in experiment [4] was 4.91 µM (active); in [6], 39.8 µM (active).

Consider `O=Cc1cc(O)ccc1Br`, for which the Potency entry in experiment [1], in [9], in experiment [3], in [5], in experiment [6] and in experiment [7] was “inactive” in each case. Also, in [8], the Potency entry is “inactive”.

As to `CCN(CC)CCNC(=O)c1c(C)[nH]c(/C=C2\C(=O)Nc3ccc(F)cc32)c1C`, in experiment [2], the Potency is 11.9 µM (active). The Potency result in [3], in experiment [5], in [6], in experiment [7] and in experiment [8] was “inactive” each time.

For `CCC(Cl)C(Cl)C(Cl)CC(Cl)C(Cl)C(C)Cl` (stereo not drawn), the Potency entry in experiment [1], in [9], in [3], in [5], in [6] and in experiment [7] was “inactive” throughout. Moreover, in experiment [8], the Potency entry was “inactive”. Moreover, the Potency in [4] was 24.3 µM (active).

As for `Nc1ccc2cc(S(=O)(=O)O)cc(O)c2c1N=Nc1ccccc1C(F)(F)F`, the Potency entry in [1], in experiment [3], in experiment [5], in [6], in [7] and in experiment [8] was “inactive” in each case.

Take `O=c1[nH]sc2ccccc12`: the Potency result in experiment [1], in [3], in [5], in [6], in experiment [7] and in experiment [8] was “inactive” in each case.

Take `Nc1ccccc1O`: the Potency result in [1], in [3], in experiment [5], in [6], in experiment [7] and in experiment [8] was “inactive” in each case. Moreover, the Potency in [4] was 60.3 µM (active).

In the case of `C/C=C1/C(=O)C[C@H]2[C@@H]3CCC4=CC(=O)CC[C@]4(C)[C@H]3CC[C@]12C`, the Potency entry in experiment [1], in experiment [9], in [3], in experiment [5], in [6] and in experiment [7] was “inactive” each time. The Potency result in [8] is “inactive”.

Consider `OCCCCCCCCCCCCBr`, for which the Potency result in experiment [1], in [3], in [5], in experiment [6], in experiment [7] and in [8] was “inactive” in each case. Besides, the Potency in experiment [4] was 62.1 µM (active).

On to `NNc1nc(-c2ccccc2)cs1`, for which the Potency entry in experiment [1], in [3], in [5], in experiment [6], in experiment [7] and in experiment [8] was “inactive” each time. The Potency in experiment [4] was 1.58 µM (active).

In the case of `OCCN(CCO)c1nc(N2CCCCC2)c2nc(N(CCO)CCO)nc(N3CCCCC3)c2n1`, the Potency result in [1], in [3], in [5], in experiment [6] and in experiment [8] was “inactive” in each case. For the same compound, in experiment [7], the Potency is 12.6 µM [fluorescent] (active).

On to `CN(C/C=C/C#CC(C)(C)C)Cc1cccc2ccccc12`, for which the Potency result in experiment [1], in experiment [9], in experiment [3], in experiment [4], in experiment [5] and in experiment [6] was “inactive” each time. Further, the Potency entry in [7] and in [8] was “inactive” each time.

Consider `CCc1cc(Cc2cc(CC)c(N)c(CC)c2)cc(CC)c1N`, for which the Potency result in [1], in [9], in experiment [5], in experiment [6], in [7] and in [8] was “inactive” each time. For the same compound, in experiment [4], the Potency was 27.3 µM (active).

For `CC(C)(C)NC(=O)[C@@H]1C[C@@H]2CCCC[C@@H]2CN1C[C@@H](O)[C@H](Cc1ccccc1)NC(=O)[C@H](CC(N)=O)NC(=O)c1ccc2ccccc2n1`, the Potency result in [1], in [3], in experiment [5], in [6], in [7] and in [8] was “inactive” in each case. In experiment [4], the Potency is 43.8 µM (active).
